# The campaign covered roughly 320,000 compounds. About 2,800 (0.88%) were called active. The sample as a whole holds a higher share of actives than the screen did. A number with no mark means an inactive call.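 How the source made its calls: active means inhibition above the mean inhibition of all tested compounds plus 3 SD, computed separately for each screening campaign (cut at about 15% in these data); inactive means the rest.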
# Biological target: Serine/threonine-protein phosphatase PP1-alpha catalytic subunit (Homo sapiens) (UniProt P62136)
# Assay: PP1-alpha phosphatase inhibitors, primary screen, counter-screen for PP5 inhibitor project, biochemical, fluorescence, OMFP substrate, single point (AID 2235)
# Settings: purified PP1alpha, at 6.7 µM, active compounds read high
# Chain of Serine/threonine-protein phosphatase PP1-alpha catalytic subunit (Homo sapiens) (P62136 whole entry, looked up): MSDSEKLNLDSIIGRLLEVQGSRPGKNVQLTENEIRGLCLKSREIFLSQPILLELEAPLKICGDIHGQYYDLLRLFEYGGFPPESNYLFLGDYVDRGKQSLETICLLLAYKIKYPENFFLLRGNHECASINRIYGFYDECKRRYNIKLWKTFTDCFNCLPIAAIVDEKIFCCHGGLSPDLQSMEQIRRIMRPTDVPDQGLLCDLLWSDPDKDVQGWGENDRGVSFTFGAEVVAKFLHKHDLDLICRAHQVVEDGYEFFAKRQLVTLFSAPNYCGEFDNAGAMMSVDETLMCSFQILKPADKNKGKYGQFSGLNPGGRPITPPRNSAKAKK
row,Compound,inhibition
1,COc1ccccc1/C=N/Nc1nc(C)c(C(C)=O)s1,1.23%
2,N#Cc1c(-c2ccccc2)nc(SCc2cccc(C(F)(F)F)c2)[nH]c1=O,22.1% (active)
3,CC(C)(C)C(=O)NC(NC(=S)Nc1ccc(S(N)(=O)=O)cc1)C(Cl)(Cl)Cl (centres undefined),1.25%
4,CCN(CC(=O)Nc1cc(Cl)ccc1C)C(=O)CN1C(=O)NC2(CCCC2)C1=O,0.75%
5,COC(C[C@@H](O)C[C@@H](O)[C@H](C)OCc1ccccc1)OC,0.46%
6,Cc1cccc(OCC(O)Cn2c(=N)n(CCN3CCOCC3)c3ccccc32)c1 (centres undefined),26% (active)
7,Cc1ccc(C)c(Cn2nnc3c(=O)[nH]c(C(=O)Nc4ccc(F)cc4)nc32)c1,46.5% (active)
8,CC(C)(C)c1ccc(Oc2ccc(N)cc2)cc1,1.18%
9,C#CCOCCOCCOCCNc1nc(N2CCN(C(=O)CCCCCCCCCCNC(=O)Cn3cc(CCCCCN)nn3)CC2)nc(N2CCN(C(=O)CCCCCCCCCCNC(=O)[C@H](CO)n3cc(CCCSC)nn3)CC2)n1,64.7% (active)
10,Cc1cc(N2C(=O)C(=O)/C(=C(/O)c3ccccc3)C2c2cccc(Br)c2)no1 (centres undefined),-4.18%
11,Cc1ccc(NC(=O)Nc2cccc(C(F)(F)F)c2)nc1,2.27%
12,COc1c(F)c(F)c(-c2csc(N)n2)c(F)c1F,-1.76%
13,O=C(NCc1ccccc1)C(c1cccnc1)N(C(=O)c1csnn1)c1ccc(F)cc1 (centres undefined),8.74%
14,O=S(=O)(c1ccc(F)cc1)n1ccc(-c2cnc(-c3ccccc3)s2)n1,5.23%
15,O=S(=O)(NCCc1ccccn1)c1cc(Cl)cc(Cl)c1O,-3.07%
16,C=CCN(CC=C)S(=O)(=O)c1ccc(C(=O)Nc2nc3c(s2)CCc2ccccc2-3)cc1,25.9% (active)
17,CCn1cc(C(=O)NC2CCCCCC2)c(=O)c2cc(S(=O)(=O)N3CCCCC3)ccc21,-1.18%
18,COc1cccc(NC(=O)C(Sc2nnnn2C)c2ccccc2)c1 (centres undefined),-7.84%
19,Cc1ccc(OCC(=O)NCCCNC(=O)c2ccco2)cc1C,2.4%
20,COc1ccc(-c2nnc(SCC(=O)Nc3cccnc3Cl)n2C)cc1,-4.29%
21,O=C(COC(=O)c1ccc(Oc2ccccc2)cc1)Nc1nnc(-c2ccccc2)o1,23.5% (active)
22,CC(=O)Nc1ccc(SC[C@H](Cc2ccccc2)N2CC[C@@H](C)CCC2=O)cc1,2.41%
23,CCOc1cc(-c2nc3cc(C)ccn3c2NCC2CCCO2)ccc1O (centres undefined),-2.03%

row,Compound,inhibition
1,C/C(=N\c1nc2ccccc2n1C)c1cc(Cl)ccc1O,22% (active)
2,Cc1ccc(-n2c(SCC(=O)N/N=C/C=C/c3ccccc3[N+](=O)[O-])nc3ccccc3c2=O)cc1,16.8% (active)
3,Nc1ncnc(Nc2cccc(Cl)c2Cl)n1,-0.33%
4,CCOC(=O)c1cc(-c2ccc(F)cc2)n(CC(=O)NCc2ccccn2)c1C,-3.29%
5,Cc1cc(C)c(C(N)=O)c(Cl)n1,-1.75%
6,CCS(=O)(=O)C1=NSC2=NC(=O)/C(=C\c3ccc(OS(=O)(=O)c4ccccc4)cc3)C(=N)N21,1.95%
7,CCCN(CCC)CCCNC(=O)CNC(=O)c1nn(-c2ccc(OC)cc2)c(=O)c2ccccc12,-4.54%
8,Cc1ccc(-c2nn(-c3ccccc3)cc2C(=O)NC2CCC(O)CC2)cc1 (centres undefined),-2.02%
9,COc1cccc(NC(=O)C/C(C)=N/NC(=O)C2CCCCC2)c1,4.45%
10,CCOC(=O)N1CCN(S(=O)(=O)c2cc3c(cc2C)NC(=O)CO3)CC1,-2.81%
11,Cc1ccc(O)c(CNc2nc3ccccc3n2C)c1,-1.3%
12,OC(CNCCc1ccc(Cl)cc1Cl)COc1ccccc1 (centres undefined),10.6%
13,Cc1nn(C)cc1CNC(=O)Nc1ccc(Cl)cc1,-6.68%
14,CN(CCOc1ccccc1)C(=O)c1cc(-c2ccco2)nc2ccccc12,11%
15,CCC(c1nnnn1Cc1ccco1)N(CCc1ccccc1)Cc1cc2cccc(C)c2[nH]c1=O (centres undefined),7.62%
16,Cc1ccc(-c2nc(SCC(=O)Nc3ccccc3OC(F)F)c3c(C)c(C(=O)O)sc3n2)cc1,52% (active)
17,CCCNC(=O)c1ccc(N2CCC3(CC2)CC(c2cccc(Br)c2)=NO3)c(NC(=O)c2ccco2)c1,15.6% (active)
18,Cc1ccccc1-n1c(SCC(=O)Nc2cccc3ccccc23)nc(O)cc1=O,15.6% (active)
19,COc1cc(NC(=S)NNC(=O)CC(C)C)c(OC)cc1Cl,-3.43%
20,O=C(O)c1cccc(NC(=O)c2cc(-c3cccc(Cl)c3)nc3ccccc23)c1,8.21%
21,Cc1cc(Nc2cccc(F)c2)n2ncnc2n1,-2.78%
22,COCCNC(=O)c1ccccc1NS(=O)(=O)c1ccc(C)c([N+](=O)[O-])c1,-0.54%
23,Cc1ccc(-c2noc(CSc3nnnn3-c3ccccc3)n2)cc1,0.28%

row,Compound,inhibition
1,O=C(/C=C/c1cccc([N+](=O)[O-])c1)N1CCN(Cc2ccccc2)CC1,1.31%
2,O=C1CC(c2ccccc2)=NN1c1ccc([N+](=O)[O-])cc1,15.4% (active)
3,c1ccc(C2CNCc3c2ccc2ccccc32)cc1 (centres undefined),3.78%
4,Cc1ccc(-c2nn(-c3ccccc3)cc2/C=C/C(=O)Nc2cccc(S(N)(=O)=O)c2)cc1,2.13%
5,Cc1cc(C)c(S(=O)(=O)NCC(c2ccc3c(c2)OCO3)N2CCOCC2)c(C)c1 (centres undefined),-3.95%
6,Brc1ccc(C2=CC(c3ccco3)n3ncnc3N2)cc1 (centres undefined),0.45%
7,Cc1ccc(S(=O)(=O)N2[C@@H](c3cccc(Cl)c3)C(C(=O)O)=CC[C@H]2c2ccc(Cl)c(Cl)c2)cc1,21.6% (active)
8,O=C(CC1N=C2c3ccccc3N=C(SCc3ccccc3Cl)N2C1=O)NCc1ccco1 (centres undefined),1.15%
9,CC(C)(C)Nc1nc(-c2ccccn2)nc2ccccc12,18.4% (active)
10,COC(=O)CC(=O)N1CCN(c2ccc(Cl)c(Cl)c2)CC1,-1.17%
11,O=C(N/N=C\C1CC=CCC1)c1ccc(Br)o1 (centres undefined),2.42%
12,CN(C)/C=C(/C(=O)c1ccc(Cl)cc1)S(=O)(=O)c1ccccc1,0.05%
13,COc1cc(N2C(=O)CSC2=S)cc(OC)c1OC,-0.27%
14,Cc1nnc(NC(=O)/C=C/c2ccco2)s1,-3.35%
15,CCn1c(SCC(=O)Nc2cc(C)ccc2C)nnc1-c1cnccn1,20.4% (active)
16,Cc1cccc(N(Cc2ccccc2)C(=O)c2ccccc2F)c1,0.11%
17,CC(C)Oc1ccc(CC(=O)NNC(=S)Nc2ccc(Br)cc2)cc1,6.13%
18,COc1ccc(C(=NN)c2ccc(OC)cc2)cc1,-2.58%
19,C=C1c2c(Cl)ccc(O)c2C(O)=C2C(=O)[C@]3(O)C(O)=C(C(N)=O)C(=O)[C@@H](N(C)C)[C@@H]3[C@@H](O)C12 (some centres undefined),23.5% (active)
20,CCc1ccc(CNC(=O)C2CC(=O)N(CCc3ccc(C)cc3)C2)cc1 (centres undefined),-3.41%
21,COc1ccc(/C=N/NC(=O)c2cc(-c3cccc(C)c3)nc3ccccc23)cc1O,-0.69%
22,O=c1cc(O)nc(SCc2ccccc2Cl)[nH]1,3.47%
23,CCC(=O)N1CCN=C1SCc1ccc(F)cc1,-1.6%

row,Compound,inhibition
1,C#CCOCCOCCOCCNc1nc(N2CCN(C(=O)Cn3cc(CCCCN)nn3)CC2)nc(N2CCN(C(=O)[C@H](CCCCN)n3cc(CCC(=O)O)nn3)CC2)n1,-0.58%
2,N#Cc1ccc(C(=O)OCC(=O)NC(=O)NC2CCCCC2)cc1,0.62%
3,Cc1ccc(NC(=O)/C(=C/c2ccc([N+](=O)[O-])cc2)NC(=O)c2ccccc2)cc1,1.49%
4,Cc1ccc(S(=O)(=O)N(C)c2ccc(OCC(=O)NC3=NCCS3)cc2)cc1,-1.97%
5,CCCCCCCC(=O)NC(Nc1ccccc1OC)C(Cl)(Cl)Cl (centres undefined),4.91%
6,Cc1nccc(-c2ccc(-n3c(C)ccc3C)cc2)n1,-1.67%
7,Cc1ccnc(N2CCN(C(=O)CSc3nc4ccccc4nc3N3CCCCC3)CC2)c1,2.11%
8,C/C(=N\NC(=O)CC(C)C)c1c(C(F)(F)F)[nH]n(-c2nc3ccccc3s2)c1=O,4.43%
9,COc1ccc(C)cc1-n1nnnc1SCc1nc2ccccc2c(=O)[nH]1,9.72%
10,Cn1c(=N)n(CC(O)c2ccccc2)c2ccccc21 (centres undefined),-1.18%
11,Cc1nnc(NC(=O)CCC(=O)N2CCC(C)CC2)s1,-0.54%
12,Cc1c(Cl)c([N+](=O)[O-])nn1CC(=O)NCC1CCCO1 (centres undefined),-3.7%
13,Cc1ccc(-c2nn(-c3ccccc3)cc2/C=C2\SC(=S)N(CCCCCC(=O)O)C2=O)o1,23.8% (active)
14,Cc1ccc2nc(N3C(=O)C(O)=C(C(=O)c4ccco4)C3c3cccc(O)c3)sc2c1 (centres undefined),21.7% (active)
15,O=Cc1c(Cl)cccc1Cl,-3.41%
16,O=C(COC(=O)Cc1ccccc1F)NNC(=O)c1ccc(Cl)cc1,-4.59%
17,COc1ccc(C2=NS(=O)(=O)N(C)C(C(=O)NC(C)c3ccccc3)=C2)cc1 (centres undefined),-1.27%
18,NS(=O)(=O)c1ccc(CCNC(=O)COC(=O)COc2cccc(C(F)(F)F)c2)cc1,-0.82%
19,CCC(C)N(C(=O)CSc1nnnn1-c1ccccc1OC)C1CCS(=O)(=O)C1 (centres undefined),-1.76%
20,O=C(CN1C(=O)NC(Cc2ccccc2)(Cc2ccccc2)C1=O)NCC1CCCCC1,-3.39%

# From PubChem BioAssay AID2235 (The Scripps Research Institute Molecular Screening Center, 2010)
